From PubChem BioAssay AID1986 (Sanford-Burnham Center for Chemical Genomics, 2009)
Screen size: about 290,000 compounds; about 890 (0.31%) were called active. No stated cut-off is given here; in the data, active means inhibition mostly above about 52% (no sharp cut-off); inactive means mostly below about 76%. The list comes from a sample in which actives are over-represented; it also holds similar structures and randomly drawn compounds.

Test: cell-free HIV fusion peptide-binding blockers – biochemical, uHTS, fluorescence dequenching, primary screen (AID 1986)
Conditions: 30 min, stronger effect = higher value
[1] = measured here: repeat confirmation average inhibition, at 18.6 µM

| SMILES | inhibition (at 20 µM) | inhibition [1] [%] |
| --- | --- | --- |
| COC(=O)c1nn(-c2ccccc2)c(Sc2ccc(OC)cc2)c1/C=N/O | 2.7% (inactive) |  |
| CC(=O)Nc1ccc(C(=O)OCC(=O)c2ccc(C)c([N+](=O)[O-])c2)cc1 | 0.2% (inactive) |  |
| Cc1cc(N2CCCC2)ccc1/C=C1\NC(=S)N(C)C1=O | 94.7% (active) |  |
| O=C1OC(c2cccs2)=N/C1=C\c1ccc(-c2cccc(Cl)c2)o1 | 55.7% (inactive) | 21.2 |
| COc1ccc(Nc2ccccc2C(=O)O)cc1 | 3.4% (inactive) |  |
| CCS(=O)(=O)C1=NN2C(=N)/C(=C\c3ccc(OC(=O)c4ccco4)c(OC)c3)C(=O)N=C2S1 | 34.9% (inactive) |  |
| CCCCC[C@H](O)/C=C/[C@@H]1[C@@H](C/C=C\CCCC(=O)O)[C@H]2CO[C@@H]1C2 | 3.4% (inactive) |  |
| Cn1c(=O)oc2cc(S(=O)(=O)NCc3ccc(F)cc3)ccc21 | 8.5% (inactive) |  |
| Cc1ccc(NC(=O)COC(=O)c2ccccc2-c2nc3ccccc3s2)c(C)c1 | 1.4% (inactive) |  |
| CC(C)(C)NC(=O)CSc1ccc(C(C)(C)C)cc1 | -2.2% (inactive) |  |
| CCCCCc1ccc(-c2cn(Cc3ccc(C(=O)c4ccccc4)cc3)nn2)cc1 | 1% (inactive) |  |
| CCCC1Nc2ccc(C(=O)O)cc2C2C=CCC12 (stereo not given) | 49.7% (inactive) |  |
| Cc1c(Br)c(=O)oc2c(Br)c(O)c(O)cc12 | 30.9% (inactive) |  |
| Cc1ccc(S(=O)(=O)CCSc2cccc(C(=O)O)c2)cc1 | 0.9% (inactive) |  |
| O=C1OC(c2ccc(F)cc2)=C/C1=C\c1ccc(O)cc1 | 1.8% (inactive) |  |
| O=C(CCl)Nc1cc(S(=O)(=O)N2CCOCC2)ccc1N1CCOCC1 | 1% (inactive) |  |
| CCOc1cc2c(cc1C=O)OC(C)C2 (stereo not given) | 0.9% (inactive) |  |
| Cc1cccc(NC(=O)CN2C(=O)N/C(=C\c3ccc(-c4cccc(C(=O)O)c4)o3)C2=O)c1 | 40.3% (inactive) |  |
| Cn1c(=O)c2cc(S(=O)(=O)NCCC(=O)NC3CCCCCC3)ccc2n(C)c1=O | -0.8% (inactive) |  |
| O=C(Nc1ccc(Cl)cc1C(=O)O)c1ccc2c(c1)C(=O)N(Cc1ccco1)C2=O | 50% (active) |  |
| CC1=CSC2=NC(=O)/C(=C\c3cccn3-c3ccccc3)C(=N)N12 | 8.7% (inactive) |  |
| CC(C)NCc1cc(Br)ccc1OCc1ccccc1 | 0.8% (inactive) |  |
| CCOc1ccc(/C=C2\SC(=S)N(C(C(=O)O)c3ccccc3)C2=O)cc1OC (stereo not given) | 12.1% (inactive) |  |
| NC(=O)NCc1cccc(Cl)c1 | 2.5% (inactive) |  |

| SMILES | inhibition (at 20 µM) | inhibition [1] [%] |
| --- | --- | --- |
| Cc1ccc(/C=C2\SC(N3CCCCC3)=NC2=O)cc1 | -1.2% (inactive) |  |
| O=C(O)CCCCCN1C(=O)/C(=C/c2ccncc2)SC1=S | 9.2% (inactive) |  |
| O=C(O)C(c1ccccc1)N1C(=O)/C(=C/c2cccs2)SC1=S (stereo not given) | 14.3% (inactive) |  |
| CC(=O)NS(=O)(=O)c1ccc(N=c2ssc3c2-c2ccc(C)cc2NC3(C)C)cc1 | 52.5% (active) |  |
| N#C/C(=C\c1ccc(N2CCOCC2)o1)c1nc2ccccc2[nH]1 | 48.3% (inactive) |  |
| O=c1[nH]c(-[n+]2ccccc2)c(/C=N/NC([S-])=Nc2ccccc2)s1 | 97.7% (inactive) | 27.6 |
| Cn1cc(/C=C2\SC(=S)N(NC(=O)c3ccccc3)C2=O)c2ccccc21 | 122% (inactive) | 17.7 |
| Cc1ccc(-c2cc(-c3ccco3)c3c(N)c(C(=O)NN)oc3n2)cc1 | 60.5% (inactive) | 7.9 |
| O=C(O)c1cccc(Cn2c(Cl)c(/C=N/NC(=O)c3ccccc3O)sc2=O)c1 | 28.1% (inactive) |  |
| Cc1ccc2nc(N/C(=N/S(=O)(=O)c3cccs3)c3ccccc3Cl)sc2c1 | 69.2% (active) |  |
| Cc1ccc(S(=O)(=O)/N=C2/NC(=O)/C(=C/c3ccccn3)S2)cc1 | 13% (inactive) |  |
| COc1ccc(CCNC2CC(=O)N(CCc3ccccc3)C2=O)cc1 (stereo not given) | 0.5% (inactive) |  |
| CCOC(=O)C1=C(O)/C(=C/c2ccc(-c3ccccc3C(=O)O)o2)SC1=Nc1ccc(OC)cc1 | 51.8% (active) |  |
| CCNc1nc(NC(C)C)nc(SCCOC(=O)c2ccccc2)n1 | 2.3% (inactive) |  |
| O=C1N/C(=N\S(=O)(=O)Cc2ccccc2)S/C1=C/c1cccc([N+](=O)[O-])c1 | 30.7% (inactive) |  |
| CCSC1=N/C(=C\C=C2/Oc3ccccc3N2CC)C(=O)S1 | 109% (active) | 63 |
| Cc1ccccc1SCC(=O)Nc1cccc(C#N)c1 | 8.4% (inactive) |  |
| NC(=S)N/N=C/c1ccccc1O | -1.4% (inactive) |  |
| O=C(OC1CCCCC1)c1ccc2c(c1)C1C=CCC1C(C(=O)O)N2 (stereo not given) | 56.1% (active) |  |
| O=C(O)C(c1ccccc1)N1C(=O)/C(=C\c2ccc(-c3ccccc3Cl)o2)SC1=S (stereo not given) | 94.5% (active) | 110 |
| Cc1[nH]c(=O)[nH]c(=O)c1S(=O)(=O)N1CCCC(C(=O)NCCC2=CCCCC2)C1 (stereo not given) | 0.7% (inactive) |  |
| O=C1/C(=C\c2ccco2)SC(=S)N1c1ccccc1 | 41.6% (inactive) |  |
| Cc1ccc2c(nc3s/c(=C/c4cccs4)c(=O)n32)c1C | -1.1% (inactive) |  |
| O=C(O)c1cc(-c2ccc(/C=C3/SC(=S)N(Cc4ccccc4)C3=O)o2)ccc1Cl | 58.1% (active) |  |

| SMILES | inhibition (at 20 µM) | inhibition [1] [%] |
| --- | --- | --- |
| CCC(C(=O)OCCOCCN(CC)CC)c1ccccc1 (stereo not given) | -1.7% (inactive) |  |
| COc1cc(/C=C2\C(=O)ON=C2c2ccccc2)cc(OC)c1OC | 1.4% (inactive) |  |
| COc1cc(/C=C2\N=C(c3ccccc3)OC2=O)ccc1OC(C)=O | 1.1% (inactive) |  |
| O=C1N/C(=C/c2cccs2)C(=O)N1Cc1ccccc1F | -0.7% (inactive) |  |
| CCCCc1ccc(-c2csc(/C(C#N)=C/c3ccc(C)o3)n2)cc1 | 0.2% (inactive) |  |
| Cc1cccc2cc(C(c3nnnn3Cc3ccc4c(c3)OCO4)N3CCCC3)c(=O)[nH]c12 (stereo not given) | -1.7% (inactive) |  |
| Cc1ccc(C(=O)/C=C/c2c[nH]c3ccccc23)cc1 | 2.2% (inactive) |  |
| CC1=CC(=O)c2c(O)ccc(O)c2C1=O | 68.3% (active) |  |
| COc1cc(-n2nnnc2SC)c(OC)cc1Cl | 2.2% (inactive) |  |
| CCOc1cc(/C=N\Nc2ccc([N+](=O)[O-])cc2)ccc1OCC(=O)Nc1ccc(C)c(C)c1 | 88.4% (active) | 94.3 |
| CCn1cc(/C=C/c2cc[n+](C)cc2)c2ccccc21 | 182% (inactive) |  |
| CCOC(=O)c1c(-c2ccc(C)cc2)csc1NC(=O)/C(C#N)=C/c1ccc(O)c(OC)c1 | 95% (inactive) | 7.7 |
| CCOC(=O)c1oc2ccccc2c1NC(=O)C1CCCCC1 | 2.3% (inactive) |  |
| CCOC(=O)c1c(/N=C/C2=C(O)CCCC2=O)sc(C)c1C | 52.3% (active) |  |
| O=C(O)CCCN1C(=O)/C(=C\c2ccccc2OCc2ccccc2)SC1=S | 63.8% (inactive) | 37.2 |
| COc1ccc2c(CC(=O)Nc3ncc(C)s3)coc2c1 | 1.1% (inactive) |  |
| Cc1ccc(N/N=C/c2ccc3c(c2)OCCO3)cc1Cl | 2.7% (inactive) |  |
| CCOc1ccc2nc(NC(=O)CSc3ccc(Cl)cc3)sc2c1 | -1.6% (inactive) |  |
| O=C(Cc1ccc([N+](=O)[O-])cc1)Nc1ccc2c(c1)OCO2 | 0.9% (inactive) |  |
| CCOc1ccc2c(c1)c1nnc(SCC(=O)NC3CC3)nc1n2C | -0.7% (inactive) |  |
| COC(=O)Cn1c(=NC(=O)c2ccc(S(=O)(=O)N3CCc4ccccc4C3)cc2)sc2cc(OC)ccc21 | -1.3% (inactive) |  |
| CCOc1cc(/C=C2\C(=O)ON=C2c2ccccc2)cc(Br)c1O | 69.6% (active) | 108 |
| COc1cccc(/C=C2/C(=O)NN(c3ccccc3)C2=O)c1 | 15.8% (inactive) |  |
| O=C(/C=C/c1ccc(OCCCF)cc1)NCc1ccc(Cl)c(Cl)c1 | 1.7% (inactive) |  |

| SMILES | inhibition (at 20 µM) | inhibition [1] [%] |
| --- | --- | --- |
| CN(Cc1nccn1C)C(=O)CC1C(=O)NCCN1Cc1ccc(F)cc1Cl (stereo not given) | -0.5% (inactive) |  |
| CC1CCC2(CC1)NC(=O)N(Cc1cc(=O)n3ccsc3n1)C2=O (stereo not given) | -0.3% (inactive) |  |
| COC(=O)c1ccccc1NC(=O)c1ccc2c(c1)OCCCO2 | -0.4% (inactive) |  |
| CCOc1ccc(-n2c(C)cc(/C=C3/C(=N)N4C(=NC3=O)SN=C4S(C)(=O)=O)c2C)cc1 | 66.6% (active) |  |
| CCn1nc([N+](=O)[O-])c(C(C#N)c2nc3ccccc3n2C)c(Cl)c1=O (stereo not given) | 9.2% (inactive) |  |
| Cc1cc(NC(=O)CCCC(=O)N(CC(=O)NC2CCCCC2)c2ccccc2)no1 | -0.7% (inactive) |  |
| COc1ccc2sc(C)[n+](C)c2c1 | -2.6% (inactive) |  |
| Cc1cc(-c2csc(NC(=O)c3ccc(=O)[nH]c3)n2)c(C)n1Cc1ccccc1 | 84.8% (inactive) | 2.3 |
| Cc1ccc(-c2nc3sc(C#N)c(N)n3c(=O)c2C#N)cc1 | 59.9% (active) | 52.2 |
| O=c1/c(=C\c2cccn2-c2ccccc2)sc2nc3ccccc3n12 | 3.1% (inactive) |  |
| CCN(CC)c1ccc(/C=C(/C#N)C(=O)NC(C)C)o1 | 113% (active) |  |
| COc1ccc(N2CC(C(=O)NCCc3c[nH]c4ccccc34)CC2=O)cc1 (stereo not given) | 0.2% (inactive) |  |
| COc1ccccc1CN1C(=S)SC(C)(C)C1NO (stereo not given) | -0.5% (inactive) |  |
| CC(Oc1ccccc1)C(=O)NNC(=O)c1cccs1 (stereo not given) | -0.2% (inactive) |  |
| O=C(OCCN1C(=O)c2cccc3c(N4CCOCC4)ccc(c23)C1=O)c1ccccc1Cl | 151% (inactive) |  |
| Cc1ccc(-c2ccc(/C=N\NC(=O)c3cc4c(ccc5ccccc54)o3)o2)cc1[N+](=O)[O-] | -1.4% (inactive) |  |
| Oc1c(Br)cc(Br)cc1/C=N/n1c(-c2ccccc2)n[nH]c1=S | 20.3% (inactive) |  |
| Cc1ccc(N2C(=O)[C@@H]3C(C(=O)CN4C(=O)c5ccccc5C4=O)=NN[C@@H]3C2=O)c(C)c1 | -2.5% (inactive) |  |
| Cc1ccc(N=C2NC(=O)/C(=C\c3ccco3)S2)cc1 | 57.5% (active) |  |
| CCn1c(=O)c2c(nc3n2CCCN3CCc2ccc(OC)c(OC)c2)n(C)c1=O | -0.3% (inactive) |  |
| COc1cc(/C=C(\C#N)c2nc3ccccc3[nH]2)cc(OC)c1O | 69.9% (active) |  |
